# p53null 32C tox: p53 null cell cytotoxicity, permissive temperature | 55,000 tested, 0.62% active | Potency, µM (titrated, usually from 46.1 µM), for the others: at the top dose activity change, negative = cytotoxicity, actives largely listed as cytotoxic | H1299-neo p53 null cells, ATP luminescence, 24 h, 32C | AID 903;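 note: potency is the fitted concentration of half-maximal effect; 0% = DMSO only and -100% = full killing by 100 µM tamoxifen; nearly all actives have a fitted effect of over 55% in size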
#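 H1299-neo (p53 null) cells, 600/well, treated 24 h at 32C with compound up to 46 uM; ATPlite luminescence viability, normalized to DMSO and 100 uM tamoxifen; AC50 by Hill fit.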
# p53null 39C tox: selectivity test: cytotoxicity in p53 null cells, nonpermissive temperature | H1299 p53-null (neo) cells, 39C, ATPlite viability, 24 h | Potency, µM (doses to about 46.1 µM), inactives show at the top dose activity, negative = cell killing, most hits filed as cytotoxic | 55,000 tested, 0.97% active;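 note: potency is the fitted concentration of half-maximal effect; 0% = DMSO only and -100% = full killing by 100 µM tamoxifen; nearly all actives have a fitted effect of over 50% in size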
#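 ATP-luminescence viability readout (ATPlite, 20 min RT) after 24 hr compound treatment at 39C of H1299-neo or H1299-p53A138V cells; titration up to 46 uM; normalized to DMSO and 100 uM tamoxifen; Hill-fit AC50.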
# PMP22 txn: PMP22 gene transcription modulation. S16 Pmp22-F2sN Schwann cells, FLuc/NLuc coincidence luminescence, 24 h. Potency, µM (doses to about 57.5 µM), for the others: top-dose activity change, negative = inhibition, actives largely listed as inhibitors. 43,000 tested, 2% active; active = clear falling dose curves in both reporters; inconclusive = both reporters move, but less clearly or upward; inactive = either reporter flat; the % is the NLuc reporter signal; note: potency is the fitted concentration of half-maximal effect; % is set by controls: 0 for no effect and ±100 for the full control effect
#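 qHTS, 1536-well. Cells seeded, compounds added by pin tool, 24 h 37C. Nano-Glo reagent 1 (lysis/FLuc), 10 min RT, read; Stop&Glo, 10 min RT, read NLuc.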
# pS6 MEF inh: reduces mTORC1 signaling in Tsc2 and p53 null MEF cells | Tsc2-/- p53-/- MEF, phospho-rpS6 immunofluorescence/PI, 24 h | Potency, µM (doses to about 38.3 µM), inactives show at the highest dose activity change, negative = inhibition, usual class: inhibitors | 44,000 tested, 0.78% active | AID 493208;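 note: potency is the fitted concentration of half-maximal effect; plate controls were DMSO for no effect and rapamycin for full effect; nearly all actives have a fitted effect of over 50% in size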
#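 Read-out: phospho-S6 Alexa-488 intensity over PI intensity per well, scored as % active cells using thresholds from rapamycin (7.5 nM) and DMSO controls. Tsc2-/-, p53-/- MEFs exposed to compound for 24 h; PI cell count recorded as viability.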
# S16 viability: toxic to S16 Pmp22-F2sN Schwann cells. S16 Pmp22-F2sN Schwann cells (luciferase reporters placed in the Pmp22 gene) viability, CellTiter-Glo, 24 h. Potency, µM (doses to about 57.5 µM), without a hit: top-dose activity change, negative = cytotoxicity, usual class: cytotoxic. 43,000 tested, 0.48% active; note: potency is the fitted concentration of half-maximal effect; % is set by controls: 0 for no effect and ±100 for the full control effect; nearly all actives have a fitted effect of over 65% in size
#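 CellTiter-Glo counter-screen, qHTS, 1536-well. Cells: S16(c9) Pmp22-F2sN, 500-1,000/well in DMEM + 10% FBS. Cpd 23 nL pin transfer, 24 h, 37C/5% CO2. Read: luminescence, CCD imager.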
# NLuc sat counter: inhibits NanoLuc at saturating substrate, PMP22 counter-screen | shares compounds with PMP22 txn | Secreted NLuc enzyme (filtered S16 cell medium), Nano-Glo luminescence | Potency, µM (doses to about 57.5 µM), for the others: at the top dose activity change, negative = inhibition, hits mostly inhibitors | 690 tested, 4% active | AID 1508638; note: potency is the fitted concentration of half-maximal effect; % is set by controls: 0 for no effect and ±100 for the full control effect
# NLuc Km counter: inhibits NanoLuc under Km conditions, PMP22 counter-screen. shares compounds with PMP22 txn. secreted NLuc enzyme, coelenterazine luminescence, Km conditions. Potency, µM (doses to about 57.5 µM), for inactives: at the top dose activity change, negative = inhibition, hits mostly inhibitors. 690 tested, 5% active; note: potency is the fitted concentration of half-maximal effect; % is set by controls: 0 for no effect and ±100 for the full control effect
# FLuc ctr PMP22: inhibits firefly luciferase, PMP22 counter-screen; shares compounds with PMP22 txn; purified P. pyralis FLuc, luminescence, 10 min; Potency, µM (titrated, usually from 57.5 µM), inactives show at the highest dose activity, negative = inhibition, hits mostly inhibitors; 690 tested, under 10 active; AID 1508640; note: % of control where 0% means no effect
# Target sequence (P08659 whole entry, looked up): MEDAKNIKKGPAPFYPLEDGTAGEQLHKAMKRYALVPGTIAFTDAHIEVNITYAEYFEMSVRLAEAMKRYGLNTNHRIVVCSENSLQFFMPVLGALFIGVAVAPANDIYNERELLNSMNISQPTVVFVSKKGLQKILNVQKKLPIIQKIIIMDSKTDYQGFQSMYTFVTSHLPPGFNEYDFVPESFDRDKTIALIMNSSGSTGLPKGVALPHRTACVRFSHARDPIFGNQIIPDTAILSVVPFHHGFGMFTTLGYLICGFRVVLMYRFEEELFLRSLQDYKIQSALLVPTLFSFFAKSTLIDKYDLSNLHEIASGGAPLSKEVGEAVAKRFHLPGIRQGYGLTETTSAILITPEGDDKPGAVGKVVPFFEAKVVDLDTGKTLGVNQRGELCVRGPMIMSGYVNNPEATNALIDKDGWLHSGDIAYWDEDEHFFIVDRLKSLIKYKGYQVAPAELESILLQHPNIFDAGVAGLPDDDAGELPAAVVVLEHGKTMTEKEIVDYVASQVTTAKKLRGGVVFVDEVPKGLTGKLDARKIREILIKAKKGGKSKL
# S16 F2sN tox cnf: S16 Schwann cell cytotoxicity, confirmatory; S16 Schwann cells viability, CellTiter-Glo ATP luminescence, 24 h; 690 tested, 7% active; shares compounds with PMP22 txn; AID 1508641; Potency, µM (series often up to 57.5 µM), without a hit: top-dose activity change, negative = viability loss, usual class: cytotoxic; note: potency is the fitted concentration of half-maximal effect; % is set by controls: 0 for no effect and ±100 for the full control effect
# PMP22 txn cnf: confirmation of modulators of PMP22 gene transcription in S16 cells; Potency, µM (highest dose often 57.5 µM), inactives show at the highest dose activity change, negative = inhibition, actives largely listed as inhibitors; shares compounds with PMP22 txn; S16 Schwann cells Pmp22-F2sN, dual luciferase, 24 h; 690 tested, 22% active; active = clear falling dose curves in both reporters; inconclusive = both reporters move, but less clearly or upward; inactive = either reporter flat; the % is the FLuc reporter signal; note: potency is the fitted concentration of half-maximal effect
# PMP22 prot conf: rat PMP22 protein level modulation, confirmatory; shares compounds with PMP22 txn; S16 Schwann cells Pmp22-HiBiT, luminescence, 48 h; Potency, µM (series often up to 27.9 µM), without a hit: at the highest dose activity change, negative = inhibition, actives largely listed as inhibitors; 95 tested, under 10 active; AID 1508647
# Target sequence (P25094 whole entry, looked up): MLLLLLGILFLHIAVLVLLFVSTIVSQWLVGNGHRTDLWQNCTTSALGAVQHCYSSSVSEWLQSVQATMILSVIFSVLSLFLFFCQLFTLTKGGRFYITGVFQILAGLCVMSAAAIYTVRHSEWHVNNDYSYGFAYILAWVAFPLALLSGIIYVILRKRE
# * = called active by the depositor; ? = inconclusive; nt = no result given; [ ] = another dose, or the depositor's remark. Sampled rows, rich in hits. Any-hit rate of the full collection: about 3.2%. Unless noted, calls come from the whole dose curve; as a rule, active = well fitted curve in the direction sought with a large enough effect; inconclusive = small, poorly fitted or top-dose-only effect, or another doubt; inactive = no such curve, though single readings can be large; an effect the other way counts as inactive or inconclusive.
SMILES,p53null 32C tox,p53null 39C tox,PMP22 txn,pS6 MEF inh,S16 viability,NLuc sat counter,NLuc Km counter,FLuc ctr PMP22,S16 F2sN tox cnf,PMP22 txn cnf,others
COC(=O)c1c(-c2ccc(Cl)cc2)noc1N1CCN(c2ccc(OC)cc2)CC1,-7.3%,?,5.97µM*,1.5%,?,nt,nt,nt,nt,nt,
Cc1nnc(N2CCCC(C(=O)NCc3ccccc3)C2)c2nn(-c3ccccc3)c(C)c12 (configuration not stated),0.0%,1.6%,-4.6%,-2.4%,-4.5%,nt,nt,nt,nt,nt,
CCOc1cccc(NC(=O)CSc2ncc(-c3ccccc3)[nH]2)c1,-10.8%,-20.9%,14.2%,1.4%,0.1%,nt,nt,nt,nt,nt,
COc1ccc(OC)c(NC(=O)CSc2c3c(nc4ccccc24)CCCC3)c1,21.1%,98.1%,9.46µM*,?,?,?,?,3.8%,?,12.2µM*,PMP22 prot conf=?
CCCCC1(Cc2ccc([N+](=O)[O-])cc2)C(=O)N(c2ccccc2)N(c2ccccc2)C1=O,5.1%,1.7%,nt,nt,nt,nt,nt,nt,nt,nt,
COc1ccc(NC(=O)c2oc3ccccc3c2NC(=O)Cc2ccc(F)cc2)c(OC)c1,-3.6%,6.5%,12.6µM*,?,1.9%,-4.4%,-1.5%,3.3%,?,?,PMP22 prot conf=28.5%
Cc1ccc(CNC(=O)CCC(=O)N2CCSc3ccccc32)cc1,4.3%,-4.5%,-10.4%,-2.6%,8.5%,nt,nt,nt,nt,nt,
Cc1cccc(NC(=O)c2nc(S(C)(=O)=O)ncc2Cl)c1,22.6%,75.8%,2.38µM*,3.29µM*,5.01µM*,nt,nt,nt,nt,nt,
CCc1cccc(NC(=O)C2CCC(CNS(=O)(=O)c3csc(C(N)=O)c3)CC2)c1 (configuration not stated),-4.5%,-1.6%,-5.5%,5.2%,-19.4%,nt,nt,nt,nt,nt,
O=C(CSc1c2c(nc3ccc(Cl)cc13)CCCC2)N1CCN(c2cccc(Cl)c2)CC1,28.2%,21.7%,20µM*,-18.6%,-12.2%,-7.6%,-1.2%,0.3%,16.8%,?,
CCC(=O)N1CCc2cc(S(=O)(=O)CCC(=O)Nc3ccc(Cl)c(C(F)(F)F)c3)ccc21,13.9%,-6.1%,11.2µM*,-12.1%,-15.7%,-5.6%,4.6%,7.0%,-1.3%,18.3µM*,PMP22 prot conf=?
O=C(NCCCN1CCN(c2ccccc2)CC1)c1ccc2nc(Cc3ccccc3)oc2c1,-8.2%,-18.9%,?,0.0%,?,nt,nt,nt,nt,nt,
COCCNC(=O)c1ccc(-n2c(-c3ccccc3)cc3c2CCC(C)C3)cc1 (configuration not stated),14.8%,42.5%,10µM*,3.7%,?,-16.0%,?,-4.1%,-5.3%,-38.6%,
Cc1ccc(CNC(=O)C(C)n2nc(C)c3sc4ccccc4c3c2=O)cc1 (configuration not stated),-19.3%,?,-6.5%,3.0%,-21.1%,nt,nt,nt,nt,nt,
CC(=O)C1=C(c2ccc(C)c(C)c2)N(C(C)=O)n2c(nnc2-c2ccc(Cl)cc2)S1,6.8%,6.9%,?,-1.8%,?,nt,nt,nt,nt,nt,
COc1cc(C2c3c(oc4ccccc4c3=O)C(=O)N2Cc2ccccc2Cl)ccc1O (configuration not stated),-22.7%,?,11.5µM*,2.6%,2.6%,-9.1%,-4.0%,3.8%,-7.8%,?,
O=C(NCCN1CCCCC1)c1ccc(Cn2c(SCc3ccc(F)cc3)nc3cccnc32)cc1,15.8µM*,?,-6.0%,-9.7%,?,nt,nt,nt,nt,nt,
Nc1nc(SCc2ccc(Cl)cc2)[nH]c(=O)c1-c1ccccc1,-5.3%,0.3%,nt,nt,nt,nt,nt,nt,nt,nt,
COc1cccc(NC(=O)CSc2ncc3c(n2)-c2ccc(Cl)cc2N(C)S3(=O)=O)c1,2.5%,-0.8%,2.53µM*,0.4%,-7.1%,-6.4%,0.4%,-1.0%,-1.0%,?,
CCCCOc1ccc(C(=O)NCc2cn3cccc(C)c3n2)cc1,0.0%,15.2%,6.5%,-5.7%,3.0%,nt,nt,nt,nt,nt,
Cn1c(=O)c2c(-c3ccccc3Br)n(C(C)(C)C)cc2n(C)c1=O,5.1%,-9.5%,15.6µM*,-6.7%,0.6%,?,-15.5%,3.0%,?,-21.7%,
COc1ccccc1NC(=O)c1sc2nc(C)c(C(=O)Nc3ccc(C)cc3C)c(-c3cccs3)c2c1N,5.7%,-19.4%,-1.2%,-0.9%,4.7%,nt,nt,nt,nt,nt,
CCCNC(=O)CCc1c(C)nc2nc(-c3cc(OC)cc(OC)c3)nn2c1C,-1.5%,-1.0%,-3.1%,-11.9%,1.9%,nt,nt,nt,nt,nt,
Cc1cccc(Cn2cc(S(=O)(=O)c3cccc(Cl)c3)c(=O)c3cc(F)c(N4CCOCC4)cc32)c1,-5.5%,4.3%,-1.5%,-15.9%,9.9%,nt,nt,nt,nt,nt,
COc1ccc2c(Sc3ccc(C)cc3)c(C(=O)NCCc3ccccc3)[nH]c2c1,-13.6%,17.5%,?,-2.1%,0.8%,nt,nt,nt,nt,nt,
COc1ccccc1CNc1nc2c(S(=O)(=O)c3ccc(C)c(C)c3)nnn2c2ccc(Cl)cc12,-4.7%,-0.8%,6.31µM*,0.4%,1.6%,-0.8%,-1.1%,-2.4%,21.7µM*,7.74µM*,
CC(=O)OCc1nc2sc(C)c(C)c2c(=O)[nH]1,5.1%,-3.9%,nt,nt,nt,nt,nt,nt,nt,nt,
Clc1cccc(CSc2nncn3c2cc2sccc23)c1,-11.9%,-23.5%,-40.2%,-3.6%,-1.3%,nt,nt,nt,nt,nt,
CCOC(=O)C1CCN(C(=O)c2ccc3c(=O)n4nc(Nc5ccccc5)sc4nc3c2)CC1,-9.4%,22.9%,5.32µM*,-4.6%,4.2%,?,?,?,5.9%,-23.1%,

# Bioassay records as filed in PubChem BioAssay.
